Parameters in all cases: scale not given: direction of the effect not stated beside the values
Assay [1] concerns the target Protein translocase subunit SecA (Escherichia coli (strain K12)) (UniProt P10408). As to the kind of experiment: Assay to Identify E. coli SecA ATPase Inhibitors. It counts as functional. The following applies: 30 µM.
The target in assay [2] is T1, Ubiquitin-activating enzyme e1, putative (Leishmania donovani (strain BPK282A1)) (UniProt E9BSI1).
T1 sequence (whole entry): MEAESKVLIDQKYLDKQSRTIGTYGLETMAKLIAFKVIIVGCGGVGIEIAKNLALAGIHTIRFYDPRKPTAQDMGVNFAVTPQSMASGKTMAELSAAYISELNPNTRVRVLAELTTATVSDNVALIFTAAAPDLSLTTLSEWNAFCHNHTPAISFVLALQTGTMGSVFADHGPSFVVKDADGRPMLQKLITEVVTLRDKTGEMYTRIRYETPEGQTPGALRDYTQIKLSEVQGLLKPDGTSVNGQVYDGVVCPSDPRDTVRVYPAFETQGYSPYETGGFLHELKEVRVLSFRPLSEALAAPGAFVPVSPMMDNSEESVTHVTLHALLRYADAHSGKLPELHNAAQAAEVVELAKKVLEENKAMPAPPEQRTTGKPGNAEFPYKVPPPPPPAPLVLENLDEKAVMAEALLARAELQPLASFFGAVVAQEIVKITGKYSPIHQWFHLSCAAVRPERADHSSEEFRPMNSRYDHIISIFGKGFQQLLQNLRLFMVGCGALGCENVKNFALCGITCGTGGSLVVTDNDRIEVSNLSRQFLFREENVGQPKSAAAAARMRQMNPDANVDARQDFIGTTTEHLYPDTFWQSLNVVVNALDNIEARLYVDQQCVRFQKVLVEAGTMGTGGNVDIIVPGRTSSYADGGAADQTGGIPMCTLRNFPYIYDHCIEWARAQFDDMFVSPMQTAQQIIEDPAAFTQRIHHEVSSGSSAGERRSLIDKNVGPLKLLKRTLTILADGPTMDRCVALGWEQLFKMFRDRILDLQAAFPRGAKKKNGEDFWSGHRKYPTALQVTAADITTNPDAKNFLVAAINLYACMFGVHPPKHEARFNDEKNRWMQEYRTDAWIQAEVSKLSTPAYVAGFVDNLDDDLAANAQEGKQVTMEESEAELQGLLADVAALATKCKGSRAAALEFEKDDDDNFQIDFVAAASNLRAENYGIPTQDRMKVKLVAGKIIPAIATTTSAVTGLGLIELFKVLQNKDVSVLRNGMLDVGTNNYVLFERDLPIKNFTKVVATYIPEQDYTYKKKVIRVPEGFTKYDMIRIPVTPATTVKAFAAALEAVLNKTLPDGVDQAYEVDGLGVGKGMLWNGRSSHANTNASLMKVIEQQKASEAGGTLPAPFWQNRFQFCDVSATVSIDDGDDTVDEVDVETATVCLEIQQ
Put plainly: Leishmania donovani Ubiquitin Activating Enzyme (LdE1). It counts as functional. The following applies: 30 µM.

Assay [3] deals with AMP-activated protein kinase, AMPK (Homo sapiens) (UniProt P54646+O43741+P54619+Q9UGJ0+Q9Y478+Q13131+Q9UGI9). As to the kind of experiment: AMP-dependent Kinase enzyme assay. An in vitro enzyme assay that detects ADP turnover that is directly proportional to AMPK activity. This uses naive AMPK that is activated during the assay with MK-8722. It counts as functional. The following applies: 30 µM.

In assay [4] the target is Sialic acid-binding Ig-like lectin 9 (Homo sapiens) (UniProt Q9Y336). Put plainly: Hs-Siglec9 ALPHAscreen SOP 20170721. As to conditions: 10 µM. Background: In Alpha technology, singlet oxygen from a donor bead excites a nearby acceptor bead.
Sialic acid-binding Ig-like lectin 9 (Homo sapiens), sequence (Q9Y336 whole entry): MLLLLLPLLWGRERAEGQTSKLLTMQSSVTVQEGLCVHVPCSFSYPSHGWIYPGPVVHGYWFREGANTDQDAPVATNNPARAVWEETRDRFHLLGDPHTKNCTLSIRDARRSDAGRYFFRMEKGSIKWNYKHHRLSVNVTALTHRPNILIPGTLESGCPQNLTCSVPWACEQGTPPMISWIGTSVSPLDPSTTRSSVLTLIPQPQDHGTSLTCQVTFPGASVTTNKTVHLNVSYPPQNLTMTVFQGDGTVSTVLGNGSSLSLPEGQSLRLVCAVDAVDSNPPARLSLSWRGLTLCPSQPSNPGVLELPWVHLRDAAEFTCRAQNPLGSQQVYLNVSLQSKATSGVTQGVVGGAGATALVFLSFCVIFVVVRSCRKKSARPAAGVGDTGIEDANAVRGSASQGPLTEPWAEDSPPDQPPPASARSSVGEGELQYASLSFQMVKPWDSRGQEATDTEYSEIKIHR
A further assay concerns Trypanosoma cruzi. Put plainly: Trypanosoma cruzi phosphomannomutase and mannose-1-phosphate guanylyltransferase assay. It counts as functional. As to conditions: 10 µM.
The target in assay [5] is T2, Arginase-2, mitochondrial (Homo sapiens) (UniProt P78540).
T2 sequence (whole entry): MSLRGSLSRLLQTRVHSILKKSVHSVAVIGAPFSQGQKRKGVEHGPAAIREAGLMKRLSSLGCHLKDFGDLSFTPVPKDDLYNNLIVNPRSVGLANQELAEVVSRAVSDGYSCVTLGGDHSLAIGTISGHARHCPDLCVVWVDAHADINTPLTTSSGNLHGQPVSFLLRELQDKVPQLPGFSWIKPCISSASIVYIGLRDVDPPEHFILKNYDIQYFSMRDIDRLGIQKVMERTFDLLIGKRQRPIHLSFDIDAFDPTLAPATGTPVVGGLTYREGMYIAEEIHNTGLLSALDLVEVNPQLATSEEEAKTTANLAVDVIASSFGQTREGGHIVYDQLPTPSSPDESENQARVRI
As to the kind of experiment: in vitro enzyme assay to detect the production of urea directly proportional to the activity of Arginase II. Note: in the data most compounds retested in dose-response had high values. It counts as functional. As to conditions: 33.3 µM.

Assay [6] deals with T3, Proteasome subunit beta (Trypanosoma cruzi) (UniProt O96673).
T3 sequence (whole entry): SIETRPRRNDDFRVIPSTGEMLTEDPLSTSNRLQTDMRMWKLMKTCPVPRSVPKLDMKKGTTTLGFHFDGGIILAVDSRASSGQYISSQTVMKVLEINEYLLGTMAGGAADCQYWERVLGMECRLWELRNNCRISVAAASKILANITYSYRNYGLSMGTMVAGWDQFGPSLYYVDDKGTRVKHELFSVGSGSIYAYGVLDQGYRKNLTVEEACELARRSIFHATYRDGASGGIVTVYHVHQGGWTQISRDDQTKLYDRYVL
Put plainly: Trypanosoma cruzi proteasome chymotrypsin-like activity (TcProtChymo) assay. Note: in the data most compounds retested in dose-response had high values. It counts as functional. The following applies: 9.37 µM.

The species named for another assay is Homo sapiens. Put plainly: To identify inhibition of the IFN signalling (Jak-Stat) pathway via expression of an eGFP reporter gene under the control of an IFN-stimulated response element (ISRE) containing MxA promoter. It counts as functional. As to conditions: 30 µM. For orientation: Reporter assays use an easily measured gene product as a stand-in for the process of interest.

Assay [7] has as its target T4, Tyrosyl-tRNA synthetase, putative (Trypanosoma cruzi (strain CL Brener)) (UniProt Q4DSP6).
T4 sequence (whole entry): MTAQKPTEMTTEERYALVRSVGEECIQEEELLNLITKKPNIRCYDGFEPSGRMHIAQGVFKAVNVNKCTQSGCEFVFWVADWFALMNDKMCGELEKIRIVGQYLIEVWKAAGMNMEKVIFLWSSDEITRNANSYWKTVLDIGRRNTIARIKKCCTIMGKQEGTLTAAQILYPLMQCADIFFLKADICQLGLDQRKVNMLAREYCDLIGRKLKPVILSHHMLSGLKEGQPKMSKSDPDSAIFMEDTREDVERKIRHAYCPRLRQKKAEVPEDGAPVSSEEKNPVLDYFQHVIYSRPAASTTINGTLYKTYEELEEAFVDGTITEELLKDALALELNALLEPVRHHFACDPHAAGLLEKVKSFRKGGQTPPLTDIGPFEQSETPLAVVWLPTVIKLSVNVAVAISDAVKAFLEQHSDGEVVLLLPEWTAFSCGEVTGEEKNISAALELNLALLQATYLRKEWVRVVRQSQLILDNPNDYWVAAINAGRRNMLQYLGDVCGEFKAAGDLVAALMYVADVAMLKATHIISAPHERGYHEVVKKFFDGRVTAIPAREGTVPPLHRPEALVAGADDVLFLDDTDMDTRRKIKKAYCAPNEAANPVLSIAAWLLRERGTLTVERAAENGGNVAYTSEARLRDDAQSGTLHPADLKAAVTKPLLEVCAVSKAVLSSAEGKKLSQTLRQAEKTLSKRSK
As to the kind of experiment: Trypanosoma cruzi tyrosyl tRNA synthetase (TcYRS) _High Tyrosine SOP. Note: in the data most compounds retested in dose-response had high values. It counts as functional. As to conditions: 30 µM.

The target of assay [8] is T4, Tyrosyl-tRNA synthetase, putative (Trypanosoma cruzi (strain CL Brener)). As to the kind of experiment: Trypanosoma cruzi tyrosyl tRNA synthetase (TcYRS) SOP. It counts as functional. The following applies: 30 µM.
The target in assay [9] is Chromo domain-containing protein 1 (Saccharomyces cerevisiae (strain ATCC 204508 / S288c) (Baker's yeast)) (UniProt P32657). As to the kind of experiment: ScCHD-1 Enzyme Inhibition Assay. Note: in the data most compounds retested in dose-response had high values. It counts as functional. The following applies: 30 µM.
Chromo domain-containing protein 1 (Saccharomyces cerevisiae (strain ATCC 204508 / S288c) (Baker's yeast)), sequence (P32657 whole entry, the tested form may be a part): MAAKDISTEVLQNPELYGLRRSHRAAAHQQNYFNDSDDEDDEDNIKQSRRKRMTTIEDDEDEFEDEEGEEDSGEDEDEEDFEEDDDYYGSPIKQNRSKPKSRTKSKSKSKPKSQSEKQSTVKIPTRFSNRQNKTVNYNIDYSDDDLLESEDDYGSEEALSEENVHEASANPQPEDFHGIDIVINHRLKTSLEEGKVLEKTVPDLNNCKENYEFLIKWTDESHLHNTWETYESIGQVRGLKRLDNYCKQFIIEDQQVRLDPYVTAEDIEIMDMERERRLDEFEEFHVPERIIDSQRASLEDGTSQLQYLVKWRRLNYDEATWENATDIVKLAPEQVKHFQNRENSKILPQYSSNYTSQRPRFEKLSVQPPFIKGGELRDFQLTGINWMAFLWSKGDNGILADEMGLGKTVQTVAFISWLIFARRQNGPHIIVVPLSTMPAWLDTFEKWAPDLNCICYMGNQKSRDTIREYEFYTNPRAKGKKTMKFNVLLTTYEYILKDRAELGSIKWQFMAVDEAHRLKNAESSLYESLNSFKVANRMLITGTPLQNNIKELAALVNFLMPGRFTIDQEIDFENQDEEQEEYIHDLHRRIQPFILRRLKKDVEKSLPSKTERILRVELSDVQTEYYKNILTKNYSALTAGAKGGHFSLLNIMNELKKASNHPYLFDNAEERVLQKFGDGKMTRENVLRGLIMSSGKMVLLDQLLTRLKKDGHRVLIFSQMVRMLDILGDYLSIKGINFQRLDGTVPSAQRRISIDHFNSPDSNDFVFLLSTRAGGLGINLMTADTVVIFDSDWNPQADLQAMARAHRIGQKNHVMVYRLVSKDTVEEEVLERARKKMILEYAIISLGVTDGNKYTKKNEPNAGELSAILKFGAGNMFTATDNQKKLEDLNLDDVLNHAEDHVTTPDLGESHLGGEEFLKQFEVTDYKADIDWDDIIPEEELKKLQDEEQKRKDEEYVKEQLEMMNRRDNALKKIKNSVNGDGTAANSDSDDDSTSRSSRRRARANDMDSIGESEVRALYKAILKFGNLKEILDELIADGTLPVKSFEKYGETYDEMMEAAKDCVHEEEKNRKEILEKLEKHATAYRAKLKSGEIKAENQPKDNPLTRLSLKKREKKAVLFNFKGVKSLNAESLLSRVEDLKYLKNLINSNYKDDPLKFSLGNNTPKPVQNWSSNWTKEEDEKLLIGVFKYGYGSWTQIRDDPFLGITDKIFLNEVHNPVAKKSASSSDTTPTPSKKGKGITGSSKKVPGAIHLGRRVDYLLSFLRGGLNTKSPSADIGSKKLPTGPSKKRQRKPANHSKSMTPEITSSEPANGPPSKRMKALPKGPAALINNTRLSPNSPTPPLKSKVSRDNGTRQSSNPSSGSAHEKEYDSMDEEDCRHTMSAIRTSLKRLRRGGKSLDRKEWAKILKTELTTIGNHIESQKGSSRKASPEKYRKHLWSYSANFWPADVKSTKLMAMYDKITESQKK

For some of these results: Measured potencies and affinities stand elsewhere.

Protein translocase subunit SecA (Escherichia coli (strain K12)), sequence (P10408 whole entry): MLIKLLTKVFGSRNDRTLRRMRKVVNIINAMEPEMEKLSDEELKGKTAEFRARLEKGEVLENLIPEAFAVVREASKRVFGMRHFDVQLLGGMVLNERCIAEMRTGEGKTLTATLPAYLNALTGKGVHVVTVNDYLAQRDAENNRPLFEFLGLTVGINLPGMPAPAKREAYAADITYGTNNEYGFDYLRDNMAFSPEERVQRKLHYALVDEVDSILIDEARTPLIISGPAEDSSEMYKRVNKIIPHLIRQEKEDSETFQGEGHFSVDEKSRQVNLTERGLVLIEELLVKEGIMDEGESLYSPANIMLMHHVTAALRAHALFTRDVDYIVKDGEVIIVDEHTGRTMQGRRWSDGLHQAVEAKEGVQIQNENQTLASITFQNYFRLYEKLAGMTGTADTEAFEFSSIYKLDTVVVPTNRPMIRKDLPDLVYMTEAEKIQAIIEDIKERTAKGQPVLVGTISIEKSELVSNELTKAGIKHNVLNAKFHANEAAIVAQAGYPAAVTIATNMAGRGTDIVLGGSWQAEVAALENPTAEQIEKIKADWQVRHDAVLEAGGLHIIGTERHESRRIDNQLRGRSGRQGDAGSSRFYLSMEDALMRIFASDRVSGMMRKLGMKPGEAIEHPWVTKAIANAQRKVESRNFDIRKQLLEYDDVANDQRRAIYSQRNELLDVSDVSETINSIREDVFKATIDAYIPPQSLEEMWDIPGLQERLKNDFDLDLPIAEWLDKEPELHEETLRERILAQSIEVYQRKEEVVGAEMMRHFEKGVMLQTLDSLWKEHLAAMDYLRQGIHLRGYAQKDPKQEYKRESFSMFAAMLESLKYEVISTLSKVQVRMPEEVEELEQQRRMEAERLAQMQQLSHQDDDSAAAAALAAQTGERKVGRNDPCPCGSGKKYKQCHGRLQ

Turning to `CC(=O)N(C)CC(=O)Nc1cccc(N2CCN(CC3CC3)CC2)c1`, the Percent Effect in [1] was -6.27%; in [2] it was 5.41%; in [3] it was -9.55%; in assay [4] it was 0.217%; in the assay on Trypanosoma cruzi, -1.86%; in assay [5], -13.2%. Moreover, the Percent Effect in assay [6] was 1.46%; in the assay filed under Homo sapiens it was 4.97%; in assay [7], 3.23%; in assay [8], 11.1%; in assay [9], 0.0532%.
In the case of `CN(Cc1cccc(F)c1)C1CCN(CCc2ccccn2)CC1`, the Percent Effect was -3.25% in assay [1]; 21.6% in assay [2]; -5.03% in assay [3]; -1.38% in assay [4]; -0.65% in the assay with Trypanosoma cruzi; -1.29% in assay [5]. Also, the Percent Effect in assay [6] was 9.34%; in the assay filed under Homo sapiens, 20.8%; in [7], 3.96%; in [8], 13.4%; in assay [9], -4.09%.
In the case of `Cc1ccc(C(O)CNCc2c(C(C)C)nn(C)c2N(C)C)cc1` (stereo unspecified), the Percent Effect is -7.17% in [1]; 13% in assay [2]; -5.78% in assay [3]; 6.38% in assay [4]; 7.87% in the assay on Trypanosoma cruzi; -3.56% in assay [5]. Besides, the Percent Effect is 10.1% in assay [6]; -0.105% in the assay listed under Homo sapiens; 10.7% in assay [7]; 19.5% in assay [8]; -7.91% in [9].
Consider `Cc1ncsc1C(=O)NC1CCN(CC(=O)N(C)C(C)(C)C#N)CC1`, for which the Percent Effect in assay [1] is -9.21%; in assay [2], 7.89%; in [3], -2.06%; in assay [4], 0.841%; in the assay on Trypanosoma cruzi, -1.77%; in assay [5] it was 1.08%. In addition, the Percent Effect in assay [6] was -2.45%; in the assay listed under Homo sapiens, 23.3%; in [7], 1.48%; in [8], -1.24%; in assay [9], 2.71%.
On to `CCOc1ncccc1NC(=O)N1CCc2ccccc2C1`, for which the Percent Effect in assay [1] is -2.4%; in assay [2], -5.41%; in [3], -19.1%; in [4] it was 3.06%; in the assay with Trypanosoma cruzi, -2.14%; in assay [5] it was 7.95%. In addition, the Percent Effect in [6] was 0%; in the assay listed under Homo sapiens it was -3.53%; in assay [7], -1.98%; in assay [8], -1.22%; in assay [9], 9.66%.
For `Cc1nc(C2CCCN(C(=O)C(C)(C)n3cc(Cl)cn3)C2)no1` (stereo unspecified), the Percent Effect in assay [1] is -1.25%; in [2] it was 3.8%; in [3], -0.545%; in assay [4], 3.13%; in the assay with Trypanosoma cruzi it was 2.77%; in assay [5] it was 3.23%. For the same compound, the Percent Effect was 0.343% in assay [6]; -9.61% in the assay listed under Homo sapiens; 6.25% in assay [7]; 7.59% in [8]; -13.7% in assay [9].
With `CN(CCCOc1ccc(F)cc1)Cc1nc2c(cnn2C)c(=O)[nH]1`, the Percent Effect in assay [1] is -0.991%; in assay [2] it was 15.8%; in assay [3] it was 0.698%; in assay [4], -3.57%; in the assay with Trypanosoma cruzi, 4.39%; in [5], 1.8%. For the same compound, the Percent Effect in assay [6] is 14.8%; in the assay listed under Homo sapiens it was 0.0389%; in [7], 8.37%; in [8], 23.5%; in assay [9], -8.26%.
Consider `CS(=O)(=O)NC[C@]12COC[C@H]1CN(C(=O)C1CCCCC1)C2`, for which the Percent Effect was -1.23% in assay [1]; 0% in assay [2]; 2.98% in [3]; -0.175% in assay [4]; -1.47% in the assay on Trypanosoma cruzi; 14.3% in [5]. Also, the Percent Effect was 17.7% in assay [6]; -0.518% in the assay listed under Homo sapiens; -20.5% in [7]; -25.6% in [8]; 3.02% in assay [9].
Regarding `Cc1noc([C@@H]2C[C@H]3OCC[C@H]3N(S(C)(=O)=O)C2)n1`, the Percent Effect in assay [1] is -1.89%; in assay [2], 11%; in [3], -9.13%; in [4], 8.3%; in the assay on Trypanosoma cruzi, 4.37%; in assay [5] it was -1.6%. In addition, the Percent Effect in assay [6] was 9.5%; in the assay filed under Homo sapiens, 1.34%; in assay [7], 6.25%; in assay [8], 8.64%; in assay [9], -4.65%.
Take `Cc1nn(C)c(C)c1C1CCCN1C(=O)c1cc[nH]n1` (stereo unspecified): the Percent Effect in assay [1] is -3.64%; in [2] it was 3.8%; in [3] it was 5.29%; in [4] it was 4%; in the assay with Trypanosoma cruzi, -4.41%; in assay [5] it was -1.07%. For the same compound, the Percent Effect in assay [6] is 5.49%; in the assay listed under Homo sapiens, 10.6%; in assay [7] it was -1.04%; in assay [8] it was 7.59%; in [9] it was 7.31%.
Regarding `COc1ccc(CS(=O)(=O)CC(=O)NCc2ccccc2F)cc1F`, the Percent Effect was -3.22% in assay [1]; 7.89% in assay [2]; 5.57% in assay [3]; -2.07% in assay [4]; -2.63% in the assay with Trypanosoma cruzi; 8.28% in assay [5]. The Percent Effect in assay [6] is 17.2%; in the assay listed under Homo sapiens, -0.495%; in assay [7] it was 4.25%; in [8], 5.2%; in [9], -2.98%.

For the origin of these results see ChEMBL document CHEMBL3988442, “University of Dundee, Small-Polar-MMV Screening Library” (2021).
